Molecular target: HOXB4 (Homo sapiens, UniProt P17483 148-234)
Assay: PBM; 200 nM protein, PBS
Settings: dsDNA, one strand shown

Chain of HOXB4 (Homo sapiens, UniProt P17483 148-234) (P17483 148-234): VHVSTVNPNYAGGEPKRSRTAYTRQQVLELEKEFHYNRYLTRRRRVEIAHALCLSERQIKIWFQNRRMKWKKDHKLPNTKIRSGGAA

| Sequence | binding signal |
| --- | --- |
| CTTAAGCA | 10.1 upbm affinity estimate (log intensity, higher = more binding, comparable within an allelic series) |
| GGATTCCC | 7.58 upbm affinity estimate (log intensity, higher = more binding, comparable within an allelic series) |
| ATTACTTA | 12.1 upbm affinity estimate (log intensity, higher = more binding, comparable within an allelic series) |
| AATATAAA | 10.6 upbm affinity estimate (log intensity, higher = more binding, comparable within an allelic series) |
| CCGTGCGC | 7.73 upbm affinity estimate (log intensity, higher = more binding, comparable within an allelic series) |
| CCCGAGCC | 7.67 upbm affinity estimate (log intensity, higher = more binding, comparable within an allelic series) |
| ATTAAAGC | 11.7 upbm affinity estimate (log intensity, higher = more binding, comparable within an allelic series) |
| GATTATTA | 12.9 upbm affinity estimate (log intensity, higher = more binding, comparable within an allelic series) |
| CAGTGTGC | 7.61 upbm affinity estimate (log intensity, higher = more binding, comparable within an allelic series) |
| GCCTCTCC | 7.31 upbm affinity estimate (log intensity, higher = more binding, comparable within an allelic series) |
| AGCATTAG | 10.5 upbm affinity estimate (log intensity, higher = more binding, comparable within an allelic series) |
| AAGCTCTC | 7.48 upbm affinity estimate (log intensity, higher = more binding, comparable within an allelic series) |

Molecular target: SHOX (Homo sapiens, UniProt O15266 103-189)
Assay: PBM; 200 nM protein, PBS
Settings: dsDNA, one strand shown

Chain of SHOX (O15266 103-189): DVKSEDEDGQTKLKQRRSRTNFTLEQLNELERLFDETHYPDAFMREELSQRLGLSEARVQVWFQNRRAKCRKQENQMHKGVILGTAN

| Sequence | binding signal |
| --- | --- |
| TCATAACA | 8.35 upbm affinity estimate (log intensity, higher = more binding, comparable within an allelic series) |
| ATTCATGA | 8.41 upbm affinity estimate (log intensity, higher = more binding, comparable within an allelic series) |
| CTATCATC | 8.16 upbm affinity estimate (log intensity, higher = more binding, comparable within an allelic series) |
| AATTTCGA | 8.68 upbm affinity estimate (log intensity, higher = more binding, comparable within an allelic series) |
| GTTAGTCA | 8.37 upbm affinity estimate (log intensity, higher = more binding, comparable within an allelic series) |
| CTTATAGA | 8.03 upbm affinity estimate (log intensity, higher = more binding, comparable within an allelic series) |
| AGATATTG | 8.52 upbm affinity estimate (log intensity, higher = more binding, comparable within an allelic series) |
| CCCATTTA | 8.95 upbm affinity estimate (log intensity, higher = more binding, comparable within an allelic series) |
| ACTGTTAA | 8.56 upbm affinity estimate (log intensity, higher = more binding, comparable within an allelic series) |
| AAATATAA | 9.24 upbm affinity estimate (log intensity, higher = more binding, comparable within an allelic series) |
| ACAATCAA | 8.45 upbm affinity estimate (log intensity, higher = more binding, comparable within an allelic series) |
| ATTGCTAC | 8.23 upbm affinity estimate (log intensity, higher = more binding, comparable within an allelic series) |
| TAACGACA | 8.33 upbm affinity estimate (log intensity, higher = more binding, comparable within an allelic series) |
| CATATGGG | 7.77 upbm affinity estimate (log intensity, higher = more binding, comparable within an allelic series) |
| TAAATGGA | 8.78 upbm affinity estimate (log intensity, higher = more binding, comparable within an allelic series) |
| CATTTTCC | 8.3 upbm affinity estimate (log intensity, higher = more binding, comparable within an allelic series) |
| AAATTATC | 10.4 upbm affinity estimate (log intensity, higher = more binding, comparable within an allelic series) |
| GATTGAGA | 8.1 upbm affinity estimate (log intensity, higher = more binding, comparable within an allelic series) |
| ATATAGAG | 8.28 upbm affinity estimate (log intensity, higher = more binding, comparable within an allelic series) |
| GAACTAAA | 8.27 upbm affinity estimate (log intensity, higher = more binding, comparable within an allelic series) |
| AAACTAAG | 8.12 upbm affinity estimate (log intensity, higher = more binding, comparable within an allelic series) |
| GTGCTTAA | 9.04 upbm affinity estimate (log intensity, higher = more binding, comparable within an allelic series) |
| GAATTACA | 9.41 upbm affinity estimate (log intensity, higher = more binding, comparable within an allelic series) |
| GAAAAGTA | 7.94 upbm affinity estimate (log intensity, higher = more binding, comparable within an allelic series) |
| TCAAGTAA | 8.54 upbm affinity estimate (log intensity, higher = more binding, comparable within an allelic series) |
| CTCAATAA | 9.16 upbm affinity estimate (log intensity, higher = more binding, comparable within an allelic series) |
| ATTATCCA | 9.69 upbm affinity estimate (log intensity, higher = more binding, comparable within an allelic series) |
| ACGTAATC | 8.86 upbm affinity estimate (log intensity, higher = more binding, comparable within an allelic series) |

Molecular target: HOXB4 (Homo sapiens, UniProt P17483 148-234, V174I)
Assay: PBM; 200 nM protein, PBS
Settings: dsDNA, one strand shown

Chain of HOXB4 (Homo sapiens, UniProt P17483 148-234, V174I) (P17483 148-234 V174I): as the sequence (P17483 148-234) above, with V27I counted along it

| Sequence | binding signal |
| --- | --- |
| CTTAAGCA | 10.1 upbm affinity estimate (log intensity, higher = more binding, comparable within an allelic series) |
| GGATTCCC | 7.52 upbm affinity estimate (log intensity, higher = more binding, comparable within an allelic series) |
| ATTACTTA | 12.5 upbm affinity estimate (log intensity, higher = more binding, comparable within an allelic series) |
| AATATAAA | 10.7 upbm affinity estimate (log intensity, higher = more binding, comparable within an allelic series) |
| CCGTGCGC | 7.75 upbm affinity estimate (log intensity, higher = more binding, comparable within an allelic series) |
| CCCGAGCC | 7.83 upbm affinity estimate (log intensity, higher = more binding, comparable within an allelic series) |
| ATTAAAGC | 11.9 upbm affinity estimate (log intensity, higher = more binding, comparable within an allelic series) |
| GATTATTA | 13.5 upbm affinity estimate (log intensity, higher = more binding, comparable within an allelic series) |
| CAGTGTGC | 7.69 upbm affinity estimate (log intensity, higher = more binding, comparable within an allelic series) |
| GCCTCTCC | 7.24 upbm affinity estimate (log intensity, higher = more binding, comparable within an allelic series) |
| AGCATTAG | 10.7 upbm affinity estimate (log intensity, higher = more binding, comparable within an allelic series) |
| AAGCTCTC | 7.53 upbm affinity estimate (log intensity, higher = more binding, comparable within an allelic series) |

Molecular target: PROP1 (Homo sapiens, UniProt O75360 56-141)
Assay: PBM; 200 nM protein, PBS
Settings: dsDNA, one strand shown

Chain of PROP1 (Homo sapiens, UniProt O75360 56-141) (O75360 56-141): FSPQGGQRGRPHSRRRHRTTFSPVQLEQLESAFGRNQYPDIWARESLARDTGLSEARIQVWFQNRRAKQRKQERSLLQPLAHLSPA

| Sequence | binding signal |
| --- | --- |
| GGATTCCC | 6.63 upbm affinity estimate (log intensity, higher = more binding, comparable within an allelic series) |
| CAGTGTGC | 6.79 upbm affinity estimate (log intensity, higher = more binding, comparable within an allelic series) |
| GCCTCTCC | 6.75 upbm affinity estimate (log intensity, higher = more binding, comparable within an allelic series) |
| AAGCTCTC | 6.71 upbm affinity estimate (log intensity, higher = more binding, comparable within an allelic series) |

Molecular target: PROP1 (Homo sapiens, UniProt O75360 56-141, R99H)
Assay: PBM; 200 nM protein, PBS
Settings: dsDNA, one strand shown

Chain of PROP1 (Homo sapiens, UniProt O75360 56-141, R99H) (O75360 56-141 R99H): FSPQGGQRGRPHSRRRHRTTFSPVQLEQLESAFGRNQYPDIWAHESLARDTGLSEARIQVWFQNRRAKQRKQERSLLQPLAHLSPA

| Sequence | binding signal |
| --- | --- |
| GGATTCCC | 6.7 upbm affinity estimate (log intensity, higher = more binding, comparable within an allelic series) |
| CAGTGTGC | 6.58 upbm affinity estimate (log intensity, higher = more binding, comparable within an allelic series) |
| GCCTCTCC | 6.63 upbm affinity estimate (log intensity, higher = more binding, comparable within an allelic series) |
| AAGCTCTC | 6.64 upbm affinity estimate (log intensity, higher = more binding, comparable within an allelic series) |

Molecular target: PROP1 (Homo sapiens, UniProt O75360 56-141, F88S)
Assay: PBM; 200 nM protein, PBS
Settings: dsDNA, one strand shown

Chain of PROP1 (Homo sapiens, UniProt O75360 56-141, F88S) (O75360 56-141 F88S): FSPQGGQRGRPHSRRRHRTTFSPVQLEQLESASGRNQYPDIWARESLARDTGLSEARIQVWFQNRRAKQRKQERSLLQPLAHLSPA

| Sequence | binding signal |
| --- | --- |
| GGATTCCC | 6.49 upbm affinity estimate (log intensity, higher = more binding, comparable within an allelic series) |
| CAGTGTGC | 6.78 upbm affinity estimate (log intensity, higher = more binding, comparable within an allelic series) |
| GCCTCTCC | 6.67 upbm affinity estimate (log intensity, higher = more binding, comparable within an allelic series) |
| AAGCTCTC | 6.84 upbm affinity estimate (log intensity, higher = more binding, comparable within an allelic series) |
